# Data as given in PubChem BioAssay (NCI).
# About 83,000 compounds went through this panel and 20% of them were active in at least one assay; those are over-represented in the sample as a whole.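 Activity criterion: percent growth below 10, measured after cells in 96-well plates were exposed to a single compound concentration for 48 hours.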 A number with no mark means an inactive call.
# Tested on: MDA-MB-468 breast
# Assay: NCI-60 one-dose screen, 48 h (100 = growth as untreated, 0 = no growth, -100 = all killed)
# Settings: 10 µM unless noted
row,SMILES,growth
1,COc1ccc(Nc2nc(N/N=C/c3ccc(O)cc3)nc(Nc3ccc([N+](=O)[O-])cc3)n2)cc1,117%
2,CC(C)(C)c1cc(NC(=O)Nc2ccc(-c3cn4c5c(sc4n3)CCc3c[nH]cc3-5)cc2)no1,22.6%
3,CC/C(Cc1ccccc1)=C(\c1ccc(OCCN2CCCCCC2)cc1)c1ccc(OC(=O)NCc2ccccc2)cc1,53.3%
4,O=C(Oc1ccccc1)c1cc(O)c(O)c(O)c1,71.7%
